SMILES strings stand for the structures. Among all 190,000 compounds or so, about 1,700 (0.89%) were called active. The sample holds actives, similar compounds and a random draw of the others, so the mix is not that of the screen. Values without a mark were called inactive.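 The calls were made as follows: active = inhibition above the mean inhibition across all screened compounds plus 3 SD (cut at about 44% in these data); inactive = the rest.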

A short description of this experiment: blockers of STAT3 transcriptional signaling – U3A cells, luciferase, luminescence, MLSCN library, primary screen (AID 862).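 Also: 0% = DMSO only wells and 100% = 100 µM nifuroxazide control wells.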 Conditions: IL-6 STAT3-luciferase reporter, at 5.5 µM, active compounds read high. On the technique in general: In a reporter assay the amount or activity of a reporter protein is the signal.
As a reminder, the inhibition is the drop in the measured response relative to a control, in per cent. `CC1=CC(=Cc2sc3ccccc3[n+]2C)C=C(C)O1`: the inhibition was 81.6% (active).
Regarding `Cc1nc2ccc(N3CCN(C)CC3)cc2nc1C`, the inhibition was -6.4%.
Regarding `COc1ccc(C(=O)CC2C(=O)N(C)C(=O)N(C)C2=O)cc1`, the inhibition was 8.6%.
Regarding `N#Cc1ccc(Cn2cc(C(=O)c3ccco3)c3ccccc32)cc1`, the inhibition is 10.3%.
`CN1CCN(c2cc(N3CCNCC3)ccc2[N+](=O)[O-])CC1`: the inhibition was -1.6%.
Under `Cc1c(C(=O)O)cccc1-n1c(C)cc(/C=C2\C(=O)NC(=O)N(c3ccc4c(c3)OCO4)C2=O)c1C` stands 2.2%; under `COc1cccc(-c2nc3ccc(N4CCN(C)CC4)cc3[nH]2)c1`, 85.4% (active); under `O=C(CN1CCCC1=O)NCCc1ccccc1`, 3.6%.
Under `O=C(CCCn1c(=O)[nH]c2cc(Cl)ccc2c1=O)N1CCC2(CC1)OCCO2` stands 14.5%.
Consider `Cc1cccc(-n2c(O)c(/C=N/N3CCOCC3)c(=O)[nH]c2=S)c1`, for which the inhibition was -17.9%.

Source of the values: PubChem BioAssay AID862 (The Scripps Research Institute Molecular Screening Center, 2007).
